SMN2 splice up – enhancers of SMN2 splice variant expression | HEK293 SMN2-luciferase splicing reporter, luminescence, 30-36 h | Potency, µM (series often up to 46.1 µM), inactives show at the highest dose activity change, positive = activation, actives largely listed as activators | 210,000 compounds, 2.8% hits | AID 1458; note: % of control where 0% means no effect; nearly all actives have a fitted effect of over 55% in size
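qHTS luciferase splicing reporter: luminescence rises when SMN2 exon 7 is included in transfected HEK293 cells. Compound exposure lasted 30-36 h at 37C, with 4.5 mM final sodium butyrate as control, followed by a ONE-Glo read.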
p53 reactivation – restores transcriptional activity of mutant p53 | 320,000 compounds, 0.063% hits | Potency, µM (top dose mostly 92.2 µM), for inactives: top-dose activity change, positive = activation, hits mostly activators | H1299 p53-A138V BP100-luciferase reporter, luminescence, 24 h; note: % of control where 0% means no effect; nearly all actives have a fitted effect of over 45% in size
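p53-null H1299 cells stably carrying temperature-sensitive p53-A138V and a BP100-luciferase reporter were pinned with compounds (4-point, 1:5 series) and held 24 hrs at 37 deg C. Luminescence was read 10 min after detection reagent.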
ELG1 genotoxic – inducers of genotoxicity in HEK293T ELG1-luciferase cells | Potency, µM (titrated, usually from 46 µM), for inactives: at the top dose activity change, positive = activation, most hits filed as activators | 330,000 compounds, 1.3% hits | HEK293T ELG1-luciferase reporter, luminescence, 16 h; note: % of control where 0% means no effect; nearly all actives have a fitted effect of over 60% in size
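Cells (2,000/well) expressing the ELG1-luciferase fusion are dosed by pin tool and kept 16 hr at 37 °C, 5% CO2. Signal comes from ONE-Glo luciferase reagent after 30 min at room temperature.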
FLuc modulator – counter-screen for miR-21 project: firefly luciferase inhibitors or activators. P08659. purified FLuc, Km substrates, luminescence inhibition. Potency, µM (highest dose often 57.5 µM), for inactives: top-dose activity change, negative = inhibition, most hits filed as inhibitors. 360,000 compounds, 6.9% hits. AID 588342;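 note: plate controls were vehicle for no effect and reference inhibitor for full effect; nearly all actives have a fitted effect of over 55% in size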
Target sequence (P08659 whole entry, looked up): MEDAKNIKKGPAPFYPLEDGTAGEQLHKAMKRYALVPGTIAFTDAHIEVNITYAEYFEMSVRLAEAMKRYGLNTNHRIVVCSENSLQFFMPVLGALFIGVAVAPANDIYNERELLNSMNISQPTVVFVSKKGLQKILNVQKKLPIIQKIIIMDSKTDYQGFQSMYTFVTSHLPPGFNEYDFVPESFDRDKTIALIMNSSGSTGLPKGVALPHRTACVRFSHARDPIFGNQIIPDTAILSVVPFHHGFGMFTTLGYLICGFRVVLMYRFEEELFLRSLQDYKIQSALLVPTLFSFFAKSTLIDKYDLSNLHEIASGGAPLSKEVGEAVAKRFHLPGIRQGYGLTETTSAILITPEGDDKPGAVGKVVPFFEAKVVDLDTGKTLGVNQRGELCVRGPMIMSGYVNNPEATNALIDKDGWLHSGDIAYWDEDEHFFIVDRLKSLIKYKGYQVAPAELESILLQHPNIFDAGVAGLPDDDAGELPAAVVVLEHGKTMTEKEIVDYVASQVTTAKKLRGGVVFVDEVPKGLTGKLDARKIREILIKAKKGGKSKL
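Purified P. pyralis luciferase, 10 nM final, with Km-level 10 uM D-luciferin and 10 uM ATP in 50 mM Tris acetate pH 7.5, 10 mM Mg acetate, 0.01% Tween-20, 0.05% BSA; 6-point qHTS titration about 60 µM downward; luminescence read.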
NPC1 prom act – NPC1 promoter activation | 320,000 compounds, 2.4% hits | Huh7 NPC1 promoter luciferase reporter, 24 h | AID 485313 | Potency, µM (series often up to 9.22 µM), for the others: at the top dose activation, usual class: activators; note: % of control where 0% means no effect; nearly all actives have a fitted effect of over 60% in size
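Luminescence read-out of NPC1 promoter-driven luciferase in stably transfected Huh7 cells; compounds delivered in DMSO and left 24 h at 37C, 5% CO2, qHTS titration format.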
Rab9 prom act – activators of Rab9 promoter; Huh7 Rab9 promoter-luciferase reporter, luminescence, 24 h; 320,000 compounds, 2.8% hits; AID 485297; Potency, µM (top dose mostly 9.22 µM), inactives show top-dose activation, negative = inhibition, usual class: activators; note: % of control where 0% means no effect; nearly all actives have a fitted effect of over 60% in size
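Huh7 reporter line, Rab9 promoter upstream of luciferase. Compound exposure 24 h at 37 °C in reduced-serum medium with 10% FBS. Read-out: luminescence.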
Starred values were filed as active, the others as inactive; ? = inconclusive; nt = no result shown; [ ] = another dose, or the depositor's remark. Most compounds without a hit are left out; they make up all but 7.3% or so of the library. Calls come from the whole dose curve; as a rule, active = well fitted curve in the direction sought with a large enough effect; inconclusive = small, poorly fitted or top-dose-only effect, or another doubt; inactive = no such curve, though single readings can be large; an effect the other way counts as inactive or inconclusive. Potency is the fitted concentration of half-maximal effect.

SMILES | SMN2 splice up | p53 reactivation | ELG1 genotoxic | FLuc modulator | NPC1 prom act | Rab9 prom act
O=C(O)c1ccccc1OC(=O)C12CC3CC(CC(C3)C1)C2 | 4% | 2% | -1% | ? | -1% | 1%
Cc1noc(/C=C/Nc2ccc(F)cc2F)c1[N+](=O)[O-] | 4µM* | ? | 16µM* | 2.1µM* | ? | 1.4µM*
CC(C)CN1C(=O)c2ccc(C(=O)Nc3ccccc3C(=O)O)cc2C1=O | nt | ? | ? | 3µM* | 2.5µM* | 4.5µM*
N#CCCCS(=O)(=O)c1nnnn1-c1ccc(F)cc1Br | 1% | nt | nt | nt | nt | nt
Cc1[nH]c(=O)[nH]c(=O)c1NC(=O)c1ccc(OC(C)C)cc1 | nt | 3% | 1% | 0% | -3% | -3%
CCN(Cc1ccccc1)c1ccc(/C=C(\C#N)c2ccccn2)cc1 | nt | ? | ? | 7.6µM* | 3.5µM* | 1.4µM*
COc1ccc(NC(=O)Nc2ccccc2F)cc1 | 11µM* | ? | 2.6µM* | 3.4µM* | 0.56µM* | 0.45µM*
Cc1ccc(N/C=C(/C#N)c2ccsc2)cc1 | ? | nt | nt | 17µM* | nt | nt
CN(Cc1cc([N+](=O)[O-])ccc1Cl)C(=O)C[n+]1ccccc1 | nt | 1% | -2% | -1% | -1% | -4%
Cc1cccc(N/N=C/c2ccc(C)s2)c1 | nt | 15% | ? | 12µM* | ? | ?
Cc1[nH]n(-c2ccccc2)c(=O)c1N=Nc1ccc2c(c1)OCO2 | 18µM* | 13% | 9% | 6µM* | ? | ?
CCCN1Cc2cccc(C(=O)Nc3ccc(CC)cc3)c2C1=O | 3% | 0% | 0% | 2.7µM* | 0% | 0%
O=C(/C=C/c1ccc(OCCCF)cc1)N1CCOCC1 | nt | 13% | ? | 24µM* | ? | ?
CCOc1ccc2nc(N3CCCC(C(=O)NCCCN4CCOCC4)C3)sc2c1 (stereo unspecified) | 13µM* | ? | ? | 13µM* | 22% | 30%
O=S(=O)(c1ccccc1)c1nnn2c1nc(Nc1ccccc1)c1cc(Cl)ccc12 | -2% | nt | nt | -3% | nt | nt
CCOCCc1nnc(NC(=O)C(=O)c2cc(C)n(-c3cccc(Cl)c3)c2C)s1 | nt | nt | nt | 2% | nt | nt
O=C(NCC1CCCO1)c1ccc(-c2ccccc2Cl)o1 (stereo unspecified) | nt | 14% | ? | 17µM* | 3.5µM* | 2.8µM*
CCOC(=O)CSc1nc(N)c(C(=O)Nc2ccc(N(C)C)cc2)s1 | -4% | 2% | 9% | 8.5µM* | 0% | -7%
COc1ccc(OC)c(CCNC(=O)c2ccc3[nH]c(C)c(C)c3c2)c1 | nt | nt | nt | -1% | nt | nt
Cc1cccc(N(C)S(=O)(=O)c2cc(-c3cnc(C4CC4)o3)ccc2C)c1 | nt | nt | nt | -9% | nt | nt
COc1cccc(COC(=O)c2ccc(-c3nnn(Cc4ccccc4)n3)cc2)c1 | 7% | nt | nt | -6% | nt | nt
CCOc1cc(C(=O)Nc2cccc3cccnc23)cc(OCC)c1OCC | ? | nt | nt | -3% | nt | nt
Cc1ccc(NC(=O)c2cccc(OCc3c(C)noc3C)c2)cc1 | -5% | 2% | 3% | 24µM* | 9% | 1%
CCOc1ccccc1C(=O)N[C@H](C(=O)OCc1cc(=O)oc2cc(C)ccc12)C(C)C | 1% | 2% | -1% | ? | 1% | -5%
N#C/C(=C/c1ccc(N2CCOCC2)o1)c1ccc(Br)cc1 | ? | -9% | 7% | 8.5µM* | ? | ?
SMILES | SMN2 splice up | p53 reactivation | ELG1 genotoxic | FLuc modulator | NPC1 prom act | Rab9 prom act
COc1cccc(/C=N/NC(=O)C(=O)Nc2ccccc2OC(F)(F)C(F)F)c1O | -106% | ? | 16% | -3% | -17% | -13%
Nc1ccc(C(=O)Nc2cccc(NC(=O)c3ccc(N)cc3)c2)cc1 | nt | nt | 7% | 11µM* | 4% | 21%
O=C(NCc1n[nH]c(=S)n1-c1cccc(C(F)(F)F)c1)c1ccc(S(=O)(=O)N2CCCCC2)cc1 | nt | -7% | 3% | 0% | -1% | -1%
O=C1Nc2ccccc2C1=Nc1ccc(F)cc1 | nt | 19% | 2% | 5% | 2% | -3%
CCN1CCN(Cc2c(O)ccc3c(=O)c(-c4ccccc4OC)coc23)CC1 | -13% | 8% | 2% | 0% | 0% | -2%
COc1ccc(C(=O)Nn2c(SCC(=O)NCc3ccccc3)nc3ccccc3c2=O)cc1 | ? | -2% | 0.082µM* | 2.7µM* | 0.4µM* | 0.13µM*
S=C(NCCc1ccccc1)N/N=C/c1ccc(Cl)cc1 | nt | 5% | -1% | -17% | -3% | 0%
COCc1cc(C)nc2sc(C(=O)Nc3ccc(OC)cc3)c(N)c12 | nt | nt | ? | ? | 16% | ?
COc1ccc([C@H]2CC(=O)C=C(c3cccc(Cl)c3)C2)cc1 | nt | -2% | 0% | -5% | 2% | -4%
O=C(Nc1ccncc1)Nc1ccc(F)c(Cl)c1 | nt | -5% | -8% | ? | 8% | 17%
COc1ccccc1-n1c(=O)n(C)c2c(C(N)=O)nc(-c3cc(OC)c(OC)c(OC)c3)nc21 | nt | nt | nt | -4% | nt | nt
CN(C(=O)CSc1ncnc2sccc12)C1CCCCC1 | nt | ? | ? | 13µM* | ? | 2.8µM*
Cc1cc(C)cc(NC(=O)CSCc2cc(=O)c3cc(Cl)ccc3[nH]2)c1 | nt | nt | nt | -6% | nt | nt
COc1ccc(OC)c(NC(=O)Cn2c(=O)cc(-c3ccccc3)c3c(C)nn(C)c32)c1 | nt | nt | nt | -2% | nt | nt
Cc1c(/C=N/NC(=O)c2cccs2)c2ccccc2n1Cc1ccccc1Cl | nt | 6% | -2% | 8.5µM* | 17% | 21%
O=C(Nc1cccs1)Nc1ccccc1Cl | -56% | 10% | ? | 27µM* | 14% | 22%

Screens from PubChem BioAssay.
